# Inconclusive results are not listed. A call without a number means that no potency is given here. The source made the active and inactive calls. The call rests on the fitted dose curve; in most records, active means well fitted inhibition curve with a large enough effect; inconclusive means small, poorly fitted or top-dose-only effect; inactive means no such curve, though single readings can be large or run the other way.
# Assay: qHTS for Inhibitors of the Aldehyde Dehydrogenase Family (ALDH1A2, ALDH1A3, ALDH2, ALDH3A1) (AID 2061307); further: nearly all actives have a fitted effect of over 50% in size; on potency: test system not described further here
# Conditions: ALDH inhibition qHTS; series mostly up to 50.3 µM
# Potency means the concentration at half of the fitted maximal effect.
row,SMILES,Potency
1,O=C(Nc1ccc(CCO)cc1)c1ncoc1-c1ccccc1Cl,inactive
2,O=C(Nc1cccc(Nc2ccccc2)c1)c1ccc(-c2cccc([N+](=O)[O-])c2)o1,1.27 µM (active)
3,O=C(O)c1csc(-n2[nH]c(-c3ccc(F)c(Cc4ccccc4)c3)cc2=O)n1,22.5 µM (active)
4,O=C(Nc1ccc(S(=O)(=O)N2CCOC(c3ccccc3)C2)cc1)c1ccc(CN2CCc3ccccc3C2)cc1 (centres undefined),inactive
5,O=C(CSc1nnc(-c2ccccn2)o1)Nc1ccc2c(c1)OCCO2,11.3 µM (active)
6,Cn1c(C(=O)O)cnc1-n1cc(Cc2ccc(S(N)(=O)=O)cc2)c(-c2ccccc2)n1,inactive
7,c1ccc(CCN(Cc2ccccc2)C2CCN(c3ccccc3)CC2)cc1,inactive
8,Cn1c(C(=O)Nc2cccc(Cl)c2)cc2c(=O)n(C)c3ccccc3c21,inactive
9,Cc1c2c(=O)n(-c3ccccc3)[nH]c2cc(=O)n1Cc1ccco1,22.5 µM (active)
10,NS(=O)(=O)c1ccc(Cc2cn(-c3nc(C(=O)O)cs3)c3cc(C(=O)N4CCOCC4)ccc23)cc1,inactive
11,O=C(c1ccc2ccccc2c1)c1no[n+]([O-])c1C(=O)c1ccc2ccccc2c1,5.04 µM (active)
12,CC(C)C(=O)OCc1ccc(-c2nn(Cc3ccccc3)c3ccccc23)o1,inactive
13,NC(=O)Cc1ccc(Nc2ncnc3c2cnn3-c2ccccc2)cc1,inactive
14,COc1cc(NC(=S)N=Nc2c(O)[nH]c3ccccc23)cc(OC)c1OC,inactive
15,O=C1C=CC(=O)N1c1ccc(N2CCOCC2)cc1,1.13 µM (active)
16,COc1ccc2nc(-c3cnn(Cc4ccccc4)c3)sc2c1,inactive
17,Cc1nnc(NCc2ccc(Cl)cc2)o1,8.96 µM (active)
18,COC(=O)c1ccc(CN2CCC(N(CCc3ccccc3)Cc3ccccc3)CC2)cc1,inactive
19,O=c1cc(N2CCNCC2)nc2sc(-c3cccc(-c4ccsc4)c3)nn12,6.31 µM (active)
20,CC(C)Oc1ccc(-c2nc(C(=O)Nc3ncn[nH]3)cs2)cc1,3.55 µM (active)
21,COCCN(C)S(=O)(=O)c1ccc(NC(=O)c2ccc(CN3CCc4ccccc4C3)cc2)cc1,inactive
22,O=C(NC1CCCC1)c1csc(N2CCN(c3cccc(Cl)c3)CC2)n1,3.16 µM (active)
23,COc1ccc(-n2cc(-c3ccc4c(c3)OCO4)n(CC(=O)Nc3cccc(C)c3)c2=O)cc1,inactive
24,Cc1nn(-c2ccc(C(F)(F)F)cn2)c(C)c1CC(=O)Nc1ccc(C(N)=O)cc1,inactive

# From PubChem BioAssay (NCATS)
